Data taken from PubChem BioAssay.
Several values for one entry are separate records, joined by “and”; a condition that tells them apart may be missing. Equal values may be shown once. A number with no mark means an inactive call. No rule for the calls is given here.

These molecules were tested on Aerobactin synthetase IucA (Klebsiella pneumoniae hvKP1) (assay: Biochemical IucA enzyme inhibition primary screen of the Spectrum library (AID 1346200;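 also: 100% = wells without compound and 0% = wells lacking enzyme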)). Conditions: malachite green pyrophosphate, A620, at 8 µM, stronger effect = lower value.

| SMILES | activity remaining |
| --- | --- |
| CN(C)CCc1c[nH]c2ccc(C[C@H]3COC(=O)N3)cc12 | 112% |
| S=c1nc[nH]c2nc[nH]c12 | 120% |
| CC1=C(/C=C/C(C)=C/C=C/C(C)=C/CO)C(C)(C)CCC1 | 105% |
| COc1cc2ccc(=O)oc2c(O)c1O | 112% |
| C=C(C)[C@H]1CC=C(C(=O)O)CC1 | 120% |
| C=C1CCC2C(CC2(C)C)C(=C)CC/C1=N/O (centres undefined) | 105% |
| CCCCCCCCCCCC[C@H](C(=O)O)[C@@H](C)C(=O)O | 115% |
| O=c1c2ccccc2oc2ccc(O)cc12 | 122% |
| COC1=CC(C)[C@@H]2C[C@H]3OC(=O)C[C@H]4C(C)=C(OC)C(=O)C([C@@]34C)[C@@]2(C)C1=O (some centres undefined) | 97.8% |
| CNCC[C@H](Oc1cccc2ccccc12)c1cccs1 | 114% |
| COc1ccc(-c2coc3cc(O)ccc3c2=O)c(OC)c1 | 111% |
| CCOC(=O)CCC(=O)O[C@H]1[C@H](O[C@@H]2[C@@H](C)[C@H](O[C@H]3C[C@@](C)(OC)[C@@H](O)[C@H](C)O3)[C@@H](C)C(=O)O[C@H](CC)[C@@](C)(O)[C@H](O)[C@@H](C)C(=O)[C@H](C)C[C@@]2(C)O)O[C@H](C)C[C@@H]1N(C)C | 113% |
| CO[C@H]1O[C@H](CO)C(O[C@@H]2OC(C(=O)O)[C@@H](O[C@H]3O[C@H](COS(=O)(=O)O)C(O[C@@H]4OC(C(=O)O)[C@@H](O[C@H]5O[C@H](CO)C(O[C@@H]6OC(C(=O)O)[C@@H](O[C@H]7O[C@H](COS(=O)(=O)O)C(O[C@@H]8OC(C(=O)O)=C[C@H](O)C8OS(=O)(=O)O)[C@H](O)[C@H]7NC(C)=O)[C@H](O)[C@H]6O)[C@H](O)[C@H]5NC(C)=O)[C@H](O)[C@H]4O)[C@H](O)[C@H]3NC(C)=O)[C@H](O)[C@H]2O)[C@H](O)[C@H]1NC(C)=O (some centres undefined) | 92.9% |
| COC(=O)CCC(C)[C@H]1CCC2C3C(C[C@H](O)[C@@]21C)[C@@]1(C)CC[C@@H](O)C[C@H]1C[C@H]3O (some centres undefined) | 105% |
| C[n+]1ccccc1/C=N/O | 117% |
| C=C1C(C2(C)C=CC(=O)C(C)(C)C2CC(=O)OC)CC[C@@]2(C)[C@H](c3ccoc3)OC(=O)C3OC132 (some centres undefined) | 105% |
| C#C[C@]1(O)CCC2C3CCC4=Cc5oncc5C[C@]4(C)C3CC[C@@]21C (some centres undefined) | 120% |

| SMILES | activity remaining |
| --- | --- |
| CC(C)=CCc1c(O)cc2occ(-c3ccc4c(c3)OCO4)c(=O)c2c1O | 114% |
| O=C(O)[C@H]1/C(=C/CO)O[C@@H]2CC(=O)N21 | 112% |
| COc1ccc(-c2cc(=O)c3cc(OC)ccc3o2)cc1 | 95.7% |
| COc1ccc(/C=C/C(=O)O)cc1OC | 110% and 92.7% |
| CC(=O)OCC(=O)[C@@]1(O)[C@H](OC(C)=O)CC2C3CCC4=CC(=O)C=C[C@]4(C)[C@@]3(F)[C@@H](O)C[C@@]21C (some centres undefined) | 120% |
| Cc1ncc(CO)c(CO)c1O | 102% |
| CCC(C)C(=O)O[C@H]1C[C@H](O)C=C2C=C[C@H](C)[C@H](CC[C@@H](O)C[C@@H](O)CC(=O)O)C21 (some centres undefined) | 113% |
| CCC(=O)NCC[C@@H]1CCc2ccc3c(c21)CCO3 | 120% |
| C[C@@H](N)CO | 106% |
| CO[C@H]1C[C@H](O[C@H]2[C@H](C)[C@@H](OC3O[C@H](C)C[C@H](N(C)C)[C@H]3OC(C)=O)[C@@H](C)C[C@]3(CO3)C(=O)[C@H](C)[C@@H](OC(C)=O)[C@@H](C)[C@@H](C)OC(=O)[C@@H]2C)O[C@@H](C)[C@@H]1OC(C)=O (some centres undefined) | 116% |
| COc1cc(OC)c2c(=O)c(-c3ccccc3)coc2c1 | 110% |
| N=c1ccn2c(n1)O[C@@H]1C2O[C@H](CO)[C@H]1O (some centres undefined) | 105% |
| CC1=CC(=O)CC(C)(C)C1(O)/C=C/C(C)=C\C(=O)O (centres undefined) | 117% |
| C[C@H]1COc2c(N3CCN(C)CC3)c(F)cc3c(=O)c(C(=O)O)cn1c23 | 113% |
| CN(C)CCN(Cc1ccccc1)c1ccccn1 | 109% |
| CC(=O)Oc1c(C)c(C)c2c(c1C)CCC(C)(CCCC(C)CCCC(C)CCCC(C)C)O2 (centres undefined) | 96.6% |
| C=C1CCC(C2CC(=O)OC2=O)C(=O)CCC2C1CC2(C)C (centres undefined) | 111% |
